For 14 molecules, relative cell viability results are on record in the supplement of paper PMC8371130.

Counter-ions that a name gives are not always drawn.

The experiment has as its system HL-1. The experiment can be described thus: relative cell viability (CellTiter-Glo) vs DMSO control (% of DMSO control); higher = more viable cells. As to conditions: oxygen condition: normoxia 72 h; 200 nM. Put shortly: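 HL-1 mouse atrial cardiomyocytes were plated in 384-well plates at 1000 cells per well together with compounds at 40, 200, 1000 or 5000 nM in 0.01% DMSO. One day later, cells went to a hypoxic workstation (1% O2) for 48 h, then were reoxygenated for 24 h in a normal incubator, or stayed in normoxia for the same time. Cell viability was read by CellTiter-Glo luminescence and normalised to vehicle-treated control cells.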
As for `Cc1onc(-c2ccccc2)c1C(=O)N[C@@H]1C(=O)N2[C@@H]1SC(C)(C)[C@@H]2C(=O)O` [Oxacillin sodium monohydrate], the relative cell viability was 101. Next, `N[C@@H](Cc1cc(I)c(Oc2cc(I)c(O)c(I)c2)c(I)c1)C(=O)O` [L-Thyroxine]: 101; `COc1ccc(Cl)cc1C(=O)NCCc1ccc(S(=O)(=O)NC(=O)NC2CCCCC2)cc1` [Glyburide]: 103. Next, `COC(=O)C1=C(C)NC(C)=C(C(=O)OC(C)C)C1c1cccc2nonc12` (centres undefined) [Isradipine]: 97.7; `CN(C)CCN(Cc1ccccc1)c1ccccn1` [Tripelennamine HCl]: 91.8. Next, `CN1CCCCC1CCN1c2ccccc2Sc2ccc([S+](C)[O-])cc21` (centres undefined) [Mesoridazine Besylate]: 102. In turn, `N[C@@H](Cc1ccc(O)c(O)c1)C(=O)O` [Levodopa] displayed a relative cell viability of 101. The same measure for `CNCC[C@H](Oc1cccc2ccccc12)c1cccs1` [Duloxetine HCl]: 94.3. Next, `CCCNC(C)C(=O)Nc1c(C)csc1C(=O)OC` (centres undefined) [Articaine HCl]: 101.

Consider `CCOc1nc2cccc(C(=O)O)c2n1Cc1ccc(-c2ccccc2-c2nnn[nH]2)cc1` [Candesartan], for which the relative cell viability turned out to be 109.

As for `COc1ccc(-c2nc3cc(C4=NNC(=O)CC4C)ccc3[nH]2)cc1` (centres undefined) [Pimobendan], the relative cell viability is 102.

For `CCCN[C@H]1CCc2nc(N)sc2C1` [Pramipexole dihydrochloride monohydrate], the relative cell viability came to 105.

With `CCN(CC)C(=S)SSC(=S)N(CC)CC` [Disulfiram], the relative cell viability turned out to be 11.5. The same measure for `CN[C@H](CC(C)C)C(=O)N[C@H]1C(=O)N[C@@H](CC(N)=O)C(=O)N[C@H]2C(=O)N[C@H]3C(=O)N[C@H](C(=O)N[C@H](C(=O)O)c4cc(O)cc(O)c4-c4cc3ccc4O)[C@H](O)c3ccc(c(Cl)c3)Oc3cc2cc(c3O[C@@H]2O[C@H](CO)[C@@H](O)[C@H](O)[C@H]2O[C@H]2C[C@](C)(N)[C@H](O)[C@H](C)O2)Oc2ccc(cc2Cl)[C@H]1O` [Vancomycin HCl]: 99.4.
